From PubChem BioAssay
The list is not random: actives were taken first. Their share in the collection is about 15%.
Pf growth 96h – Primary qHTS for delayed death inhibitors of the malarial parasite plastid, 96 hour incubation; P. falciparum luciferase reporter growth, 96 h; Potency, µM (series often up to 28.7 µM), hits mostly inhibitors; actives 6.9% (n = 320,000); AID 504834, 2011
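Parasite growth measured via integrated firefly luciferase reporter in P. falciparum. Infected erythrocytes at 2% hematocrit, 0.05% parasitemia final were treated 96 hours at 37 C under 5% CO2, and luminescence was read.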
Pf growth 48h – Primary qHTS for delayed death inhibitors of the malarial parasite plastid, 48 hour incubation. P. falciparum luciferase growth in erythrocytes, 48 h. Potency, µM (doses to about 28.7 µM), most hits filed as inhibitors. actives 5.9% (n = 310,000)
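Luminescence readout; reporter = integrated firefly luciferase in P. falciparum. RBC culture at 2% hematocrit, 0.1% parasitemia final, 37 C/5% CO2; decreased signal taken as growth inhibition.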
SARS PLP yeast – qHTS of Yeast-based Assay for SARS-CoV PLP; S. cerevisiae expressing SARS-CoV PLpro, growth rescue; Potency, µM (top dose mostly 32.9 µM), usual class: activators; actives 0.19% (n = 330,000); AID 485353, 2010; calls by dose curve; further: nearly all actives have a fitted effect of over 55% in size
HCV inh – qHTS Assay for Inhibitors of Hepatitis C Virus (HCV) | AID 651820, 2012 | Huh7.5.1 HCVcc-Cre infection, luciferase reporter, 44 h | Potency, µM (titrated, usually from 41.8 µM), actives largely listed as inhibitors | actives 3.4% (n = 340,000)
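Infectious HCV cell culture screen: compound-treated cells (1,000/well, pre-plated 4 h) are infected with HCVcc-Cre at roughly 0.5 moi and grown 44 h. Infection is quantified by luciferase signal after 15 min substrate incubation at room temperature.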
Sm TGR inh – qHTS Assay for the Inhibitors of Schistosoma Mansoni Peroxiredoxins; Potency, µM (doses to about 114 µM), usual class: inhibitors; purified TGR, DTNB reduction, TNB absorbance 405 nm; actives 3% (n = 360,000); further: nearly all actives have a fitted effect of over 60% in size
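First, TGR (20 nM dispensed) and NADPH were mixed with compound. Second, a 15 min room-temperature incubation followed. Third, further NADPH and then DTNB were added to start the reaction. Finally, TNB absorbance was monitored kinetically.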
HCMV antiviral – qHTS Assay for inhibitors of the human cytomegalovirus (HCMV); activity change, negative = inhibition, % at 57.5 µM; HFF cells, HCMV-luciferase reporter, 72 h; active compounds read low; actives 4.5% (n = 410,000); in the data active means activity change below about -60%; inconclusive means no clear call, values can overlap the other calls; inactive means above about -39%
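Inhibition of viral replication was scored as loss of reporter luminescence in HFFs infected with HCMV-luciferase (MOI 1 PFU/cell) for 72 h; compounds tested at 2 doses, normalized to buffer and Salinomycin controls.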
A number is an active result; - = inactive; ? = inconclusive; . = not tested or not shown; ! = not active in a repeat; [ ] = remark or other dose. Unless noted, the call rests on the fitted dose curve; in most records, active means well fitted curve in the direction sought with a large enough effect; inconclusive means small, poorly fitted or top-dose-only effect, or another doubt; inactive means no such curve, though single readings can be large; an effect the other way counts as inactive or inconclusive.

SMILES | Pf growth 96h | Pf growth 48h | SARS PLP yeast | HCV inh | Sm TGR inh | HCMV antiviral
O=C(Nc1cccnc1)c1ccc([N+](=O)[O-])cc1Cl | - | - | - | - | - | ?
CCOC(=O)C1=C(C)NC(C)=C(C(=O)OCC)C1c1ccc(Br)o1 | 11.7µM | ? | - | ? | - | -79.1
CC(C)(C)c1ccc(OCC(=O)N/N=C/c2cc(Br)ccc2OC(=O)c2ccco2)cc1 | ? | 2.1µM | - | ? | - | -
N#Cc1c(C(F)(F)F)cc(-c2cccs2)nc1SCC(=O)Nc1cccc(Br)c1 | . | . | . | . | - | -70
CN1CCN(c2ccccc2NC(=O)COc2ccc(Cl)cc2)CC1 | - | - | - | - | - | -
COc1ccc(F)cc1C(=O)C1CCCN(C(=O)c2ccccc2N(C)C)C1 (centres undefined) | ? | ? | - | - | - | -
COc1ccc2c3n([n+]([O-])c2c1)C(C)CN=C3c1cc(Cl)c(N)c(Cl)c1 (centres undefined) | . | . | . | . | . | -
CCOC(=O)c1cnc2c(ccc3ccccc32)c1NCCCN(C)C | ? | 4.1µM | - | ? | - | -
CN(Cc1nc2c(s1)CCCC2)C(=O)CCc1nnc(-c2ccccc2)o1 | 9.28µM | - | - | - | ? | -
Oc1ccc(CN2CCc3ccccc3C2)c2cccnc12 | 3.7µM | ? | . | 3.98µM | 31.6µM | -99.3
O=[N+]([O-])c1cccc(NC(=S)Nc2nc(-c3ccc(Cl)cc3Cl)cs2)c1 | - | 5.9µM | - | . | - | -87
Cc1cccc(C)c1NC(=O)CSc1nccn1C | . | . | . | . | - | -
COc1ccc(OC)c(CCNC(=O)c2nn(C)c3c2CSc2ccccc2-3)c1 | . | . | . | . | ? | -
Brc1ccc2c(c1)-c1ccccc1C1=NCCN12 | . | . | . | . | . | -69
Cc1cccc(-c2nnc3n2N=C(c2ccccc2)CS3)c1 | ? | . | - | ? | -[11.4 µM] | ?
CCCC(O)(c1ccc(Br)cc1)C(CN1CCOCC1)c1ccc(Cl)cc1 (centres undefined) | - | 2.3µM | - | ? | - | ?
COc1ccc(C(N)c2csc(Nc3ccc(C(=O)NCCCO)cn3)n2)cc1 (centres undefined) | . | . | . | . | . | -
COc1ccc(-c2oc3ccc(N4CCOCC4)cc3c2/C=C/c2ccc(OC)c(OC)c2)cc1 | 11.7µM | ? | - | - | - | -
Cn1c(Cl)nc2c1c(=O)n(Cc1cccc(Br)c1)c(=O)n2C | - | - | - | 12.6µM | - | -
O=C(O)c1cc(Cl)c(Cl)cc1C(=O)Nc1cccc2cccnc12 | ? | - | - | - | - | -
CCOC(=O)c1cc2c(=O)n3ccccc3nc2n(CCOC)c1=NC(=O)c1c(-c2c(F)cccc2Cl)noc1C | 5.9µM | ? | - | ? | - | -61!
COc1c2occc2c(OC(C)=O)c2c(=O)cc(C)oc12 | - | - | - | - | - | -67
Clc1cncc(Cl)c1NNc1c2ccccc2nc2ccccc12 | - | 2.9µM | - | ? | - | -
COc1ccc(Cl)cc1N=C1NC(=O)CC(C(=O)Nc2ccccc2C(F)(F)F)S1 (centres undefined) | . | . | . | . | - | -
CC(C)COC(=O)N1CCN(S(=O)(=O)c2ccc3c(c2)CCC3)CC1 | ? | ? | - | - | - | -
CCOC(=O)C1CCN(C(=O)CN2C(=O)CSc3ccc(S(=O)(=O)N4CCOCC4)cc32)CC1 | - | ? | - | - | - | -
CCOC(=O)c1c(-c2ccc(F)cc2)csc1NC(=O)C1CC=CCC1C(=O)O (centres undefined) | - | - | - | - | . | -
Cc1ccc(C(=O)C[n+]2cc(Br)cc(Br)c2)cc1[N+](=O)[O-] | ? | 9.3µM | - | ? | 32µM | -
